Measurements: PubChem BioAssay (NCATS)
Records with an inconclusive call do not appear. A call without a number means that no potency is given here. Calls of active or inactive are those of the source. Calls follow the shape of the dose curve; as a rule, active = well fitted curve in the direction sought with a large enough effect; inconclusive = small, poorly fitted or top-dose-only effect, or another doubt; inactive = no such curve, though single readings can be large; an effect the other way counts as inactive or inconclusive.

Legend:
[1] = qHTS Screen of the MIPE 4.0 Collection Against Ewings Sarcoma (TC32) (AID 1259256); also: nearly all actives have a fitted effect of over 45% in size
Procedure, shortened: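 Cells plated in serum-containing RPMI (5% FBS) and treated with compound dilutions for 48 h. Readout luminescent viability; normalization relied on vehicle (no inhibition) and media-only columns (full inhibition).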

[2] = P-glycoprotein substrates identified in KB-8-5-11 adenocarcinoma cell line, qHTS therapeutic library screen (AID 1346987); also: nearly all actives have a fitted effect of over 65% in size
Procedure, shortened: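 P-gp-mediated resistance screen: KB-8-5-11 cells treated 72 h with compounds in dose-response. CellTiter-Glo viability.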

[3] = NS1 protein of Zika virus - qHTS assay to identify small molecule inhibitors in human HEK 293 cells (AID 1347053); also: nearly all actives have a fitted effect of over 55% in size
Procedure, shortened: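 Following 20 h seeding, HEK 293 cells took compound, then 1 h later ZIKV MR766 (MOI = 0.5). Incubation ran 24 h at 37 C before TR-FRET detection of NS1; a drop in signal indicates inhibition.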

[4] = qHTS of pediatric cancer cell lines to identify multiple opportunities for drug repurposing: Primary screen for TC32 cells (AID 1347089); also: nearly all actives have a fitted effect of over 60% in size
Procedure, shortened: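 A viability screen of TC32 cells was run over 48 h, with primary MIPE doses spanning 0.78 nM–46 µM and NPC doses 0.59 nM–46 µM. ATP luminescence (CellTiter-Glo) served as the read-out.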

[5] = qHTS of pediatric cancer cell lines to identify multiple opportunities for drug repurposing: Primary screen for DAOY cells (AID 1347090); also: nearly all actives have a fitted effect of over 55% in size
Procedure, shortened: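 Cell viability, CellTiter-Glo luminescence; 500-1,000 cells/well, 8- or 11-point titration, 48 h compound exposure at 37 degrees C, 5% CO2. Controls: DMSO neutral, bortezomib 2.3 µM final as positive.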
Potency is read from the fitted curve at half-maximal effect.

Structure (SMILES) | Potency [1] | Potency [2] | Potency [3] | Potency [4] | Potency [5]
O=C(c1ccc(F)cc1)N1CCC[C@H](c2nc(-c3ccc(F)cc3)no2)C1 | inactive | 0.118 µM (active) | inactive | inactive | –
CC(=O)OC[C@@H]1O[C@@H](n2ccc(=O)[nH]c2=O)[C@H](OC(C)=O)[C@H]1OC(C)=O | inactive | inactive | inactive | inactive | –
c1ccc2c(Oc3nc(Nc4ccc(N5CCOCC5)cc4)c4ncn(C5CCCCC5)c4n3)cccc2c1 | inactive | inactive | inactive | inactive | inactive
CC[C@H]1OC(=O)[C@H](C)[C@@H](O[C@H]2C[C@@](C)(OC)[C@@H](O)[C@H](C)O2)[C@H](C)[C@@H](O[C@@H]2O[C@@H](C)C[C@H](N(C)C)[C@@H]2O)[C@](C)(O)C[C@@H](C)C(=O)[C@H](C)[C@@H](O)[C@]1(C)O | inactive | inactive | inactive | inactive | inactive
O=C(C=CC#Cc1cccc(NS(=O)(=O)c2ccccc2)c1)NO | 0.833 µM (active) | 4.69 µM (active) | 13.2 µM (active) | 7.39 µM (active) | 2.96 µM (active)
